# Screening data from PubChem.
# Hits are enriched below; roughly 8.1% of the tested compounds scored in any of these assays.
# Epigenetic derep – epigenetic control regulation, reporter derepression; murine LDR cells, GFP reporter derepression, 30 h; Potency, µM (titrated, usually from 53.9 µM), for inactives: top-dose GFP activation, most hits filed as activators; hit rate 0.2% among 280,000; AID 1865; note: potency is the fitted concentration of half-maximal effect; % of control where 0% means no effect; nearly all actives have a fitted effect of over 60% in size
#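 Reporter derepression read as number of fluorescent GFP-positive objects, 20-120 um in size, counted by laser-scanning cytometer. Mouse LDR line with an epigenetically silenced CMV-GFP locus; compound incubation 30 h, 37 C.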
# RORgamma inh – ROR gamma (mouse) transcription inhibition; AID 2551; hit rate 5.4% among 310,000; Potency, µM (top dose mostly 53.6 µM), without a hit: top-dose activity change, negative = inhibition, most hits filed as inhibitors; P51450; Drosophila S2 Gal4-RORgamma UAS-luciferase reporter, 20 h; note: potency is the fitted concentration of half-maximal effect; % is set by controls: 0 for no effect and ±100 for the full control effect; nearly all actives have a fitted effect of over 60% in size
# Target sequence (P51450 whole entry, looked up, the tested form may be a part): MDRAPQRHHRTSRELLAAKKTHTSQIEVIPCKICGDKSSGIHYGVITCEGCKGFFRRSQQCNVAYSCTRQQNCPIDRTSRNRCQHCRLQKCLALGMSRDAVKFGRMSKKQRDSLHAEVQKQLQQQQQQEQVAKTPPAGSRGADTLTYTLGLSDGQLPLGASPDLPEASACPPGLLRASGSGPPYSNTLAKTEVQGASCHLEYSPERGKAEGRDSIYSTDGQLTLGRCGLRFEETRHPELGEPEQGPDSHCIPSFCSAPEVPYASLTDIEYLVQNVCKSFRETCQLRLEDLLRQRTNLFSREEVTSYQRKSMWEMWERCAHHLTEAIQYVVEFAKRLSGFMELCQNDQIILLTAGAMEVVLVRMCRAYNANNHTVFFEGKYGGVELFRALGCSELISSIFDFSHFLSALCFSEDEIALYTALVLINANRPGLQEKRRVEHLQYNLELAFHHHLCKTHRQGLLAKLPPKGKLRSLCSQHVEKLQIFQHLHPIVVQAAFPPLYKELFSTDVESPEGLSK
#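 Stable Schneider cell line, Gal4 DNA-binding domain fused to ROR gamma, UAS-luciferase. Cmpd 1 hr RT → CuSO4 700 uM final → 20 hr RT → luciferase reagent 10 min → luminescence.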
# ClpP mod – qHTS Assay for Activators of ClpP; ATP-dependent Clp protease proteolytic subunit (Bacillus subtilis (strain 168)), P80244; purified B. subtilis ClpP, FRET peptide cleavage, 20 min; Potency, µM (series often up to 57.5 µM), for inactives: at the highest dose activity change, negative = active; hit rate 1.9% among 340,000; AID 651965, 2013; active = well fitted falling curve with a large enough effect; inconclusive = small, poorly fitted or top-dose-only effect; inactive = no such curve, though single readings can be large or run the other way; note: potency is the fitted concentration of half-maximal effect; the source files actives as falling curves though it sought activators and does not explain the sign; nearly all actives have a fitted effect of over 65% in size
#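 ClpP 10 microg/mL final, pH 8 Tris/KCl buffer with BSA, glycerol, Tween-20; compound pinned in; FRET-FV substrate; RT 20 min; Ex320/Em430; ΔFRET vs ADEP 5.8 microM, DMSO, no enzyme.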
# PINK1 expr mod – modulators of PINK1 expression | AID 624263 | Potency, µM (doses to about 76.6 µM), for the others: top-dose activation (PINK1 increase), usual class: activators | hit rate 0.2% among 410,000 | PINK1 immunofluorescence, high-content cytometry, 24 h; active = well fitted activation curve with a large enough effect; inconclusive = small, poorly fitted or top-dose-only effect; cell line not stated here; note: potency is the fitted concentration of half-maximal effect; % of control where 0% means no effect; nearly all actives have a fitted effect of over 65% in size
#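 Measures PINK1 amount and localization on or inside mitochondria by immunofluorescence. Stable cells get compounds at 5 concentrations for 24 hours before fixation and staining; CCCP controls included.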
# Gal4-VP16 FLuc – counter-screen for ROR gamma inhibitors: Gal4-VP16 reporter; Drosophila S2 Gal4-VP16 UAS-luciferase, luminescence, 20 h; Potency, µM (top dose mostly 53.6 µM), inactives show at the top dose activity, negative = inhibition, actives largely listed as inhibitors; hit rate 3.5% among 310,000; AID 2546;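 note: Gal4-VP16 expression switched on by copper sulfate through the metallothionein promoter; potency is the fitted concentration of half-maximal effect; % is set by controls: 0 for no effect and ±100 for the full control effect; nearly all actives have a fitted effect of over 50% in size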
# Sfp PPTase inh – Sfp phosphopantetheinyl transferase inhibition; hit rate 3.5% among 310,000; Potency, µM, without a hit: largest response in the series, negative = inhibition, usual class: inhibitors; Biochemical Sfp PPTase activity, qHTS; AID 1490;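 note: the enzyme is Sfp with the accession as filed and its product quenches rhodamine fluorescence; potency is the fitted concentration of half-maximal effect; 0% = enzyme reaction without inhibitor and -100% = no enzyme wells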
#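 Buffer: 50 mM Hepes-Na pH 7.6, 10 mM MgCl2, 0.01% Nonidet P-40, 0.01% BSA. Enzyme 15 nM, pre-exposed to compound 15 min; substrates then added and fluorescence change tracked over 30 min.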
# Parental c127i – counter-screen for epigenetic modulators: effect in parental c127i cells; shares compounds with Epigenetic derep; mouse c127i parental cells, fluorescent cell count, 30 h; Potency, µM, inactives show top-dose fluorescent cell count, usual class: activators; hit rate 20% among 60
# HCC4017 viab – epigenetic modulators: cytotoxicity in HCC4017 lung cancer cells. shares compounds with Epigenetic derep. HCC4017 NSCLC viability, CellTiter-Glo ATP luminescence, 72 h. Potency, µM (titrated, usually from 46.1 µM), inactives show top-dose activity change, negative = cytotoxicity, usual class: cytotoxic. hit rate 30% among 45
# H358 tox – epigenetic modulators: cytotoxicity in H358 lung cancer cells; shares compounds with Epigenetic derep; H358 NSCLC viability, ATP luminescence, 72 h; Potency, µM (series often up to 46.1 µM), without a hit: at the top dose activity change, negative = viability loss, most hits filed as cytotoxic; hit rate 30% among 45
# Starred values were filed as active, the others as inactive; u = inconclusive; x = no result given; [ ] = dose if it differs, or a comment. Unless noted, calls come from the whole dose curve; as a rule, active = well fitted curve in the direction sought with a large enough effect; inconclusive = small, poorly fitted or top-dose-only effect, or another doubt; inactive = no such curve, though single readings can be large; an effect the other way counts as inactive or inconclusive.
SMILES,Epigenetic derep,RORgamma inh,ClpP mod,PINK1 expr mod,Gal4-VP16 FLuc,Sfp PPTase inh,Parental c127i,others
O=C1C=C(Nc2ccc(Cl)cc2)C(=O)N1c1ccc(Cl)cc1,10µM*,16%,1%,35µM*,3%,1%,u,HCC4017 viab=-3%;H358 tox=14%
Cc1cc[n+](CC[n+]2ccc(C)cc2)cc1,x,x,-3%,1%,x,x,x,
O=c1c2ccccc2nc(COc2ccccc2)n1/N=C/c1c[nH]c2ccccc12,10µM*,u,59%,u,-2%,-15%,5%,HCC4017 viab=u;H358 tox=-27%
CCOc1ccc(NC(=O)CC2C(=O)N(c3ccc(F)cc3)C(=O)N2Cc2ccc(OC)c(OC)c2)cc1 (stereo not drawn),-3%,x,1%,3%,x,x,x,
CCOc1ccc(CNC(=O)C2CCN(C(=O)N3CC(CC)Oc4ccccc43)CC2)cc1 (stereo not drawn),0%,x,-2%,0%,x,x,x,
COc1cccc(CC(=O)NCC2Cc3cc(Cl)cc(-c4ncccn4)c3O2)c1 (stereo not drawn),x,x,x,0%,x,x,x,
CCN(CC)CCCNC(=O)CSc1c2c(nc3cc(Cl)ccc13)CCCC2,u,11%,0%,5%,-11%,5%,5%,HCC4017 viab=u;H358 tox=28µM*
CN(C)S(=O)(=O)c1ccc2c(c1)/C(=C/c1cc3c([nH]1)CCCC3)C(=O)N2,7.9µM*,x,-1%,u,x,x,3.2µM*,
COc1ccc(OC)c(Nc2nc3nonc3nc2N2CCCC(C)C2)c1 (stereo not drawn),u,-15%,x,u,-5%,13%,14µM*,
CCc1nnc(NC(=O)c2cccc(C(=O)Nc3nnc(CC)s3)n2)s1,2.5µM*,0.018µM*,2%,-2%,0.18µM*,22%,6%,HCC4017 viab=0.5µM*;H358 tox=0.56µM*
CC1=Nc2cc(C(=O)NC3CCCC3)ccc2Sc2ccc(C)cc21,9%,x,-1%,4%,x,x,x,
O=C(O)c1ccc(-n2c(-c3ccc(Br)cc3)n[nH]c2=S)cc1,-1%,2%,0%,1%,2%,u,x,
CC(CN1CCOCC1)OC(=O)c1ccccc1Cl (stereo not drawn),x,-37%,-13%,1%,7%,4%,x,
CCCOc1cc(N(CC)CC)ccc1/C=C(/C#N)c1nc2ccc(C)cc2[nH]1,2%,2%,-1%,16%,-1%,u,2.5µM*,
COc1nc(Nc2nc3ccccc3c(=O)[nH]2)nc2ccc(C)cc12,u,u,2%,9%,5µM*,-19%,5%,HCC4017 viab=2.8µM*;H358 tox=3.1µM*
Cc1ccc(/C=[N+](\[O-])c2ccc(N(C)C)cc2)c2nsnc12,u,5µM*,x,-2%,u,-65%,18%,HCC4017 viab=14µM*;H358 tox=28µM*
COc1ccc(OC)c(Nc2nc(-c3cccs3)cs2)c1,-10%,-9%,-11%,x,3%[0.365 µM],-11%,x,
Cc1ccc2nc(-c3cc(NC(=O)/C=C/c4ccccc4)ccc3Cl)oc2c1,-1%,x,u,0%,x,x,x,
O=C(C[n+]1ccccc1Cl)c1cccc([N+](=O)[O-])c1,x,x,-3%,x,x,x,x,
O=C(O)CCCCCN1C(=O)/C(=C\c2ccc(-c3ccc(Cl)cc3)o2)SC1=S,3.5µM*,28%,x,3%,9%,6.3µM*,7.9µM*,
